Hits are enriched below; roughly 7.8% of the tested compounds scored in any of these assays.
NOMO-1 viab: NOMO-1 AML cell viability reduction, primary screen, STK33 inhibitor project, CellTiter-Glo luminescence; NOMO-1 AML viability, 72 h; inhibition, % (concentration not given with the values); hit rate 7.5% among 37,000; AID 2330, 2010; in the data active = inhibition above about 80%
MITF inhib: inhibitors of MITF, primary screen, MITF inhibitor project, cell-based, luminescence | AID 2240, 2010 | TRPM1 promoter luciferase, 24 h | inhibition, % (no concentration beside the values) | hit rate 0.28% among 37,000; in the data active = inhibition above about 85%;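 note: human melanocyte line stably carrying TRPM1 promoter luciferase reporter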
Shh pathway inh: Hedgehog pathway signaling inhibitors, primary screen, luminescence, Shh-LIGHT2 cells, Gli-luciferase | inhibition, % (test concentration not listed) | hit rate 2.1% among 22,000 | Shh-LIGHT2 Gli-luciferase reporter, 30 h | AID 2313, 2010;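 active = mean inhibition across valid replicates above about 65%, limit read from the data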;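 note: pathway switched on by Shh-conditioned medium diluted 1 in 25 in low serum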
PD-1 reverse act: activators reversing PD-1 mediated T-cell inhibition, primary screen, luminescence, primary human CD4 T cells, PD-L1 beads; CellTiter-Glo 96 h; activation, % (no concentration beside the values); 29,000 tested, under 10 active; call rule not given here;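 note: 0% = median vehicle wells and 100% = positive control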
The depositor's hits bear a star; ? = inconclusive; . = not tested or not shown.

SMILES	NOMO-1 viab	MITF inhib	Shh pathway inh	PD-1 reverse act
N#CC(C(=O)c1cccc(C(F)(F)F)c1)=C1SCCCCS1	57	-38	-17	0
COc1ccc(NC(=O)N(C)C[C@H]2OCCCC[C@@H](C)Oc3ccc(NS(=O)(=O)c4ccc(F)cc4)cc3C(=O)N([C@H](C)CO)C[C@@H]2C)cc1	25	-28	-4	1
C[C@H]1CN([C@@H](C)CO)C(=O)c2cccc(NC(=O)Nc3ccc(C(F)(F)F)cc3)c2O[C@H]1CN(C)Cc1ccc(C(F)(F)F)cc1	114*	30	-37	-6
CCOC(=O)c1c(NC(=O)c2nn(CC)cc2Br)c(C#N)nn1-c1ccccc1	9	6	.	0
COC(=O)CN(c1cc([N+](=O)[O-])ccc1OC)S(C)(=O)=O	100*	-7	.	.
Cc1ccc(S(=O)(=O)Nc2ccc3c(c2)C(=O)N([C@H](C)CO)C[C@H](C)[C@@H](CN(C)S(=O)(=O)c2ccc(C)cc2)OCCCC[C@@H](C)O3)cc1	61	9	19	.
O=c1c(Cl)c(NCc2ccco2)cnn1-c1ccccc1	19	-65	-6	6
CN(C)CCCN1C(=O)C(=O)C(C(=O)c2ccco2)C1c1cccc([N+](=O)[O-])c1 (configuration not stated)	-4	-33	.	4
CC(C)NC(=O)Nc1ccc2c(c1)CC(=O)N([C@H](C)CO)C[C@H](C)[C@H](CN(C)Cc1ccc(-c3ccccc3)cc1)O2	42	0	-18	-2
COc1ccc(C(=O)NCCn2cc(SC(C)c3ccccc3)c3ccccc32)cc1 (configuration not stated)	129*	20	78*	-1
COc1ccc2c(c1)OCC(Cc1ccc(OC)c(OC)c1)C2=O (configuration not stated)	-3	1	3	.
C[C@@H]1CN([C@H](C)CO)C(=O)c2cccc(NC(=O)c3nc4ccccc4s3)c2O[C@@H]1CN(C)Cc1ccc(Cl)c(Cl)c1	32	4	-11	-2
C[C@H]1CN([C@@H](C)CO)C(=O)Cc2cc(NS(=O)(=O)c3ccc(F)cc3)ccc2O[C@H]1CN(C)CC1CCCCC1	115*	1	-16	-6
Oc1c(C(Nc2cccc(Cl)c2)c2cccnc2)ccc2cccnc12 (configuration not stated)	115*	37	75*	-4
O=C(/C=C/c1ccc(O)cc1)OC[C@H]1O[C@@H](Oc2cc(O)c3c(c2)OC(c2ccc(O)cc2)CC3=O)[C@H](O)[C@@H](OC(=O)/C=C/c2ccc(O)cc2)[C@@H]1O (some centres not stated)	120*	-19	37	-1
C/C=C(/C)C(=O)O[C@@H](C)[C@@](C)(O)C(=O)O[C@H](C)[C@@H](OC(=O)/C(C)=C\C)c1cc(OC)c2c(c1)OCO2	119*	45	89*	-1
COc1ccc(S(=O)(=O)Nc2ccc3c(c2)C(=O)N([C@@H](C)CO)C[C@@H](C)[C@@H](CN(C)Cc2ccc(Cl)c(Cl)c2)O3)cc1	114*	61	?	-3
N=C1S/C(=C/c2ccccc2)C(=O)N1c1nonc1N	28	-28	-81	-7
Cc1cccc(C)c1NC(=S)N(CCC#N)C(C)C	24	0	.	0
O=C(CSc1nc2ccccc2nc1N1CCCC1)Nc1ccccc1	43	-60	-26	-2
C=C1[C@@H](C2=CC(=O)OC2)CC[C@@]2(O)[C@@H]1CC1[C@H]2CC[C@@H]2C[C@@H](O[C@H]3O[C@@H](C)[C@@H](O[C@@H]4O[C@H](CO[C@@H]5O[C@H](CO)[C@@H](O)[C@H](O)[C@H]5O)[C@@H](O)[C@H](O)[C@H]4O)[C@H](OC)[C@H]3O)CC[C@]12C (some centres not stated)	.	.	27	.
C[C@@H]1CN([C@@H](C)CO)C(=O)c2cccc(NC(=O)Nc3ccccc3)c2O[C@H]1CN(C)Cc1ccc(Cl)c(Cl)c1	102*	10	9	.
CC(=O)Nc1nonc1-c1nc2ccccc2n1Cc1cccc2ccccc12	118*	38	.	.
CCOC(=O)c1cc(C#N)c(N2CCN(C(=O)c3snnc3C)CC2)nc1C(F)(F)F	22	12	26	-1
C[C@@H]1CN([C@H](C)CO)C(=O)c2cccc(NC(=O)C3CCCCC3)c2O[C@H]1CN(C)Cc1ccc(C(F)(F)F)cc1	104*	64	11	-6
SMILES	NOMO-1 viab	MITF inhib	Shh pathway inh	PD-1 reverse act
O=C(NC(=S)N(Cc1cccnc1)Cc1ccccc1Cl)c1ccccc1	38	15	1	-3
NC(=NC(=O)c1cnccc1C(F)(F)F)c1ccccn1	-17	2	-18	0
CC(=O)Nc1ccc(Br)c(C(F)(F)F)c1	14	-38	-16	-1
COC(=O)COc1ccc(C2NC(=S)NC(C)=C2C(=O)OC)cc1 (configuration not stated)	89*	-7	.	.
CC1CC2OC(C)(C)OC2C(OC(=O)c2ccccc2)O1 (configuration not stated)	8	-6	20	1
CC(=O)N1C(=S)NC(=O)C1c1ccccc1 (configuration not stated)	44	13	44	-8
C[C@@H]1CN([C@H](C)CO)C(=O)Cc2cc(NC(=O)Nc3ccc(C(F)(F)F)cc3)ccc2O[C@H]1CN(C)Cc1ccc(C(=O)Nc2ccccc2N)cc1	24	-5	.	-1
Oc1ccc(Cl)c2cccnc12	110*	37	-9	.
C[C@@H]1CCCCO[C@H](CN(C)Cc2ccc(C(F)(F)F)cc2)[C@@H](C)CN([C@H](C)CO)C(=O)c2cc(NC(=O)Nc3ccccc3)ccc2O1	74	19	1	-4
Cc1sc2ncnc(SCC(=O)Nc3cccc(C(F)(F)F)c3)c2c1C	-3	3	.	-2
COc1cc(Cc2nccc3cc(OC)c(OC)cc23)c(NC(=O)c2cccc(Br)c2)cc1OC	8	-8	.	-1
C[C@@H]1CN([C@H](C)CO)C(=O)c2cccc(NC(=O)Nc3ccc(C(F)(F)F)cc3)c2O[C@H]1CN(C)Cc1ccc(C(F)(F)F)cc1	?	44	-9	-5
N#Cc1c(NC(=O)CCn2cnc3ccccc3c2=O)sc2c1CCC2	8	-21	.	.
C[C@@H]1CN([C@@H](C)CO)C(=O)c2cccc(NC(=O)Nc3ccc(F)cc3)c2O[C@@H]1CN(C)Cc1ccc(C(=O)Nc2ccccc2N)cc1	140*	22	.	-2
C[C@@H]1CN([C@@H](C)CO)C(=O)c2cccc(NC(=O)CCCCCC(=O)Nc3ccccc3N)c2O[C@@H]1CN(C)S(=O)(=O)c1ccccc1	104*	27	.	-4
C[C@H](CO)N1C[C@H](C)[C@H](CN(C)C(=O)Nc2ccc(C(F)(F)F)cc2)Oc2c(NC(=O)c3nc4ccccc4s3)cccc2C1=O	104*	-6	?	-8
COC(=O)c1ccccc1NC(=O)COc1ccc2ccccc2c1Br	84*	-33	.	-1
C/C(=C\CC(C)(C)/C=C/Cc1ccoc1)C(=O)O	-3	-13	5	0
C[C@H]1CN([C@@H](C)CO)C(=O)c2cc(NC(=O)Cc3cn(C)c4ccccc34)ccc2O[C@@H]1CN(C)Cc1ccc(Oc2ccccc2)cc1	94*	25	.	.
O=C1C(=O)N(Cc2ccco2)C(c2cccc(O)c2)C1C(=O)c1ccco1 (configuration not stated)	23	-11	.	4
Nc1ncnc(Sc2nc3ccccc3s2)c1[N+](=O)[O-]	114*	28	.	-12

Source: PubChem
